Data taken from PubChem BioAssay (NCI).
About 83,000 compounds went through this panel and 20% of them were active in at least one assay; those are over-represented in the sample as a whole.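 For each line, cells grew in 96-well plates with the test compound present at a single concentration for 48 hours.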 A number with no mark means an inactive call. Activity calls are given as the source filed them. How the source made its calls: active means growth percent below 10; inactive means the rest.

These molecules were tested on HL-60(TB) leukemia (assay: NCI-60 one-dose screen, 48 h (100 = growth as untreated, 0 = no growth, -100 = all killed)). Conditions: 10 µM unless noted.
With `COc1ccc(NC2=C(I)C(=O)c3ncccc3C2=O)cc1` the growth was -47.5% (active). With `Cc1ccsc1/C=C/C1=NCCCN1C` the growth was 126%. Molecule `O=C1NCN(CCO)CN1` has a growth of 97.5%. `O=C(Nc1cccc(-n2cc(-c3ccncc3)c(-c3ccc(O)c(Cl)c3)n2)c1)c1cccc(C(F)(F)F)c1` gave a growth of 13.3%. For `COc1cc(/C=C/C(=O)Nc2ccc3c(c2)/C(=C\c2cccn2C)C(=O)N3)cc(OC)c1OC`, the growth was 40.6%. `CCN(Cc1ccccc1)c1ccc(SC#N)cc1` gave a growth of 20.3%. With `O=c1oc2ccccc2cc1-c1csc(N/N=C/c2cc3ccccc3nc2Cl)n1` the growth was 116%. `COc1ccc(Br)c(/C=C2\SC(=Nc3ccc(O)cc3)NC2=O)c1` was tested, and the growth was 76.6%. In the case of `O=C(NCCCN1CCN(CCCNC(=O)C2CCCCC2)CC1)C1CCCCC1`, the growth was 98.9%. Molecule `CCOC(=O)c1ccc(Nc2ccnc(SCC(=O)c3ccc(C#N)cc3)n2)cc1` has a growth of 75.6%. With `OCCNc1nc(NCCO)nc(Nc2ccc(C3=NN(c4cc(Cl)cc(Cl)c4)C(c4ccc(Cl)cc4)C3)cc2)n1` (stereo not given) the growth was 13.7%. With `CCn1cc(-c2ccnc(NCCNS(=O)(=O)c3cccc4ccccc34)c2)c(-c2cccc(O)c2)n1` the growth was 103%. Work on `COc1ccc(/C=C(\C#N)n2nnc3cc(F)c(F)cc32)cc1` yielded a growth of 13.8%. `NC(=O)NCCO` was tested, and the growth was 109%. `C#CCNC(=O)[C@H](Cc1ccccc1)NC(=O)[C@]12CC[C@@H](C(=C)C)[C@@H]1[C@H]1CC[C@@H]3[C@@]4(C)Cc5c([nH]c6ccccc56)C(C)(C)[C@@H]4CC[C@@]3(C)[C@]1(C)CC2` showed a growth of 93.1%. `COc1ccc(C2[C@@H](c3ccccc3)C(=O)N2c2cc(OC)c(OC)c(OC)c2)cc1F` (stereo not given in full) was tested, and the growth was -50.3% (active). In the case of `C=C1C(=O)O[C@H]2[C@H]1CC/C(Cn1cc(-c3cc(C(F)(F)F)cc(C(F)(F)F)c3)nn1)=C\CC[C@@]1(C)O[C@@H]21`, the growth was -49.1% (active). With `COC(=O)c1nc(-c2ccccc2)oc1S(=O)(=O)N1CCC(C(N)=O)CC1` the growth was -33.2% (active). With `C=CCOc1ccc2c(c1)CC[C@@H]1[C@@H]2CC[C@@]2(C)[C@H]1CC[C@]2(C)O` the growth was 74.6%. `Fc1ccc2[nH]cc(SSc3c[nH]c4ccc(F)cc34)c2c1` was tested, and the growth was -32.3% (active). `CSc1nc2sc3cc(Cl)c(Cl)cc3n2c(=N)c1C#N` was tested, and the growth was 110%. `COC1=C(C)C(=O)c2c(c(CCCl)c3n2CCC3O)C1=O` (stereo not given) was tested, and the growth was 50.3%. Molecule `CC(=S)Nc1ccccc1` has a growth of 103%. `CCN(CC)C(=S)SCCO` gave a growth of 102%. Molecule `CCC(CCCN(CC)CCc1ccccc1)OC(=O)c1cc(OC)c(OC)c(OC)c1` (stereo not given) has a growth of 95%. `NS(=O)(=O)c1cccc(NC(=O)C(=O)C2C(=O)Nc3ccccc32)c1` (stereo not given) gave a growth of 159%. `N#C/C(=C\c1c(-c2ccccc2)[nH]c2ccccc12)C(=O)c1ccccc1` was tested, and the growth was 2.79% (active). `CC(=O)[C@H]1CC[C@]2(C)[C@@H]1CC[C@@H]1[C@@]3(C)CC(CCC#N)(CCC#N)C(=O)C(C)(C)[C@@H]3CC[C@]12C` showed a growth of 103%. For `N#CC(C#N)=Cc1cc2ccccc2nc1Oc1ccc(C(F)(F)F)cc1`, the growth was 78.4%. In the case of `O=c1nc(-c2ccccc2)c2cc(-c3ccc(C(F)(F)F)nc3)ccc2[nH]1`, the growth was 94.5%. Work on `Clc1cccc(Cl)c1/C=C/c1cc(/C=C/c2c(Cl)cccc2Cl)[nH]n1` yielded a growth of 12.6%. `COc1ccc(C2CC(n3ccnc3)c3cc(OC)c(OC)c(OC)c32)cc1O` (stereo not given) gave a growth of 83.6%. For `C#C[C@]1(O)CC[C@H]2[C@@H]3CC=C4c5sc(Nc6ccccc6)nc5CC[C@]4(C)[C@H]3CC[C@@]21C`, the growth was 7.59% (active). `O=C(N/N=C/c1cccc(O)c1O)c1ccccc1` gave a growth of 19.1%. `Cc1nc2cc(Nc3nc(NCCN)nc(Nc4ccc(F)cc4)n3)ccc2n1Cc1ccccc1` was tested, and the growth was -21.5% (active). With `N#Cc1cccc(C2C3=C(COC3=O)N(CCO)c3cc4c(cc32)OCO4)c1` (stereo not given) the growth was -32.1% (active). In the case of `CCn1cc(/C=C2\Oc3cc(OCC#N)ccc3C2=O)c2cc(OC)ccc21`, the growth was -31% (active). `CCOC(=O)c1sc(Nc2ncccn2)nc1-c1ccccn1` gave a growth of 109%. `CCC(c1ccc(OC)cc1)C(CC)c1ccc(O)c(CN2CCN(C)CC2)c1` (stereo not given) gave a growth of 55.3%. In the case of `COc1ccc(/C(C)=C(\c2ccc(OCCN3CCCCCC3)cc2)c2ccc(OC(=O)c3ccccc3)cc2)cc1`, the growth was 31.2%.
